# Screens (PubChem)
# Pf Dd2 growth: blocks in vitro growth of P. falciparum Dd2 | Potency, µM (doses to about 28.9 µM), for the others: at the top dose activity, negative = inhibition, hits mostly inhibitors | 120,000 compounds, 4.3% hits | P. falciparum Dd2 growth, SYBR Green, 72 h; active = well fitted inhibition curve with a large enough effect;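 also: plate controls were DMSO vehicle for no effect and reference drug for full effect; nearly all actives have a fitted effect of over 65% in size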
#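 Infected erythrocytes (Dd2, 0.3% parasitemia, 2.5% hematocrit final) are added to compound in RPMI-1640/Albumax II medium, grown 72 h at 37C in low oxygen, then lysed with saponin/Triton-X containing SYBR Green and read by fluorescence.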
# * hit, by the source's call; i = inactive; [ ] = dose if it differs, or a comment. The sample as a whole holds a higher share of hits than the screen did. Potency is read from the fitted curve at half-maximal effect.
SMILES,Pf Dd2 growth
CC(C)CCN1C[C@@H]2C(=O)N(CCc3ccccc3)C(=O)[C@@H]2C1,8.91µM*
COc1ccc(CCNc2nc(SCc3cccc(F)c3)nc3ccccc23)cc1OC,-18.1%
O=C(NC[C@H]1O[C@H](Cc2cc(-c3ccc(F)cc3)on2)CC[C@@H]1O)c1ccc(F)cc1,-2.6%[44.1 µM]
O=C(NC1CC1)c1ccc2nnc(-c3ccc(Cl)cc3)n2c1,7.1%
Cc1noc(C)c1[S+](=O)([O-])N1CCc2nc(C(C)C)nc(-c3ccc(Cl)cc3)c2C1,i
Cc1ccc(-n2nc(C)c([C@@H]3C=C[C@@H](NS(=O)(=O)c4cccs4)C3)c2C)cc1Cl,11.2µM*
COc1ccc(CN[C@@H]2CO[C@H](CNC(=O)c3ccccc3)[C@H]2O)cc1,-11.4%[44.1 µM]
COc1ccc(OC)c(CN2CCCn3nc(C)c(-c4cnccc4C)c32)c1,i
COc1ccc([C@@H](NC(=O)c2ccc3nnnn3c2)C2CC(O)C2)cn1 (stereo not given in full),-7.4%
CC(Oc1ccccc1)C(=O)N1CCN(C(=O)c2nnn3c2COC(c2ccccc2)C3)CC1 (stereo not given),-7.2%
CNc1ccc(-c2noc([C@@H]3CCCN3Cc3cccnc3)n2)cn1,i
CCOC(=O)C1=CN(CC(=O)Nc2ccccc2Cl)S(=O)(=O)N=C1C,91.0%
CCNC(=O)N1CCC(Cc2ncc(C)n2C(C)C)C1 (stereo not given),7.9%
COc1cccc(-c2nc3cc4c(cc3cc2CN2CCCOCC2)OCO4)c1OC,-2.7%
COCCCN1C(=O)c2[nH]nc(-c3cc(C)ccc3O)c2C1c1ccc(F)cc1 (stereo not given),-29.2%
Cc1cc(F)ccc1OC1CN(Cc2cccnc2)C1,6.31µM*
Cc1nc(N2CCC(NC(=O)COc3ccccc3)CC2)cc(C(F)(F)F)n1,16.7%
O=C(c1ccccc1)N1CCC2(CC1)COc1ccccc1NC2=O,6.7%[44.1 µM]
COc1cccc([S+](=O)([O-])N2CC(Oc3ccc(F)cc3C)C2)c1,1.9%
Cc1ncoc1C(=O)N1C[C@H]2OC(=O)N(CCc3cccc(Cl)c3)[C@H]2C1,-12.0%
CC(C)NC(=O)[C@@H]1C[C@H](N)CN1S(=O)(=O)c1cccc2nsnc12,19.2%
CCOC(=O)c1ccc(NC(=O)CCc2c(C)nc3c(-c4ccc(F)cc4)c(C)nn3c2C)cc1,3.55µM*
Cc1cc(C)cc(C(=O)NCCn2ccn3nc(-c4ccc(F)cc4)cc3c2=O)c1,i
Cc1cc(Cl)ccc1NC(=O)N1CCCC1c1nncn1-c1ccccc1 (stereo not given),-6.0%
C[C@]1(CO)[C@H]2Cc3sc(-c4ccccc4)nc3[C@@H](CC(=O)N3CCOCC3)[C@]2(C)CC[C@H]1O,i
SMILES,Pf Dd2 growth
Cc1oc(-c2ccc(Cl)cc2)nc1CN1C(=O)CN=C(c2ccccc2)c2ccccc21,3.8%
CCCN1C(=O)C(CC(=O)N2CCN(C)CC2)Sc2ncccc21 (stereo not given),-18.7%
O=C(NC1CC(=O)N(c2cccc(F)c2)C1)c1ccc(S(=O)(=O)N2CCOCC2)cc1 (stereo not given),39.7%
Cn1cc(C(=O)N2CCCCCCNC(=O)[C@@H]3C[C@@H](c4nc(Cc5ccccc5)no4)C[C@@H]32)cn1,-2.2%
CCn1cc(C(=O)NCCCN(CC(C)C)CC(C)C)c(=O)c2cc(S(=O)(=O)N3CCc4ccccc4C3)ccc21,2.2%
NCc1cccc(-c2cc(F)cc(F)c2)c1,10µM*
CC(C)NC(=O)N1CCC2(CC1)CN(Cc1ccncc1)Cc1ccccc1O2,1.7%
COc1ncccc1CN(Cc1cccnc1OC)C[C@H]1COCc2nc3ccc(C)cc3n21,4.47µM*
Cc1ccc(-n2ncc(C(=O)NCc3ccco3)c2C2CCN(C(=O)OC(C)(C)C)CC2)cc1C,11.2µM*
COC(=O)[C@@H]1Cc2ncn(C)c2CN1C(=O)CC(C)(C)CC(=O)O,9.7%[44.1 µM]
CCNC(=O)c1cccnc1OC1CCN(C(=O)c2ccc(C)c(F)c2)C1 (stereo not given),i
Cn1ncc(N2CCC(C(=O)NCc3ccc(OC(F)(F)F)cc3)C2)cc1=O (stereo not given),-8.4%
O[C@H]1COCCN(Cc2ccc(OC(F)(F)F)cc2)C1,-15.9%[44.1 µM]
COc1ccccc1-c1nc(C2CC(=O)N(c3ccc(F)c(Cl)c3)C2)no1 (stereo not given),120.4%
CC1(COc2cccnc2)COc2ccc(C(=O)NCc3ccc4c(c3)OCO4)cc2N1 (stereo not given),i
CCC1CCCCN1CCNC(=O)c1cc2c(s1)CN(C1CCCC1)C2 (stereo not given),6.31µM*
COc1ccc(-c2cc(-c3ccc(N4CCOCC4)nc3)cn3cncc23)cc1,0.794µM*
COCCN(Cc1ccco1)C(=O)c1cc2c(=O)[nH]c3ccc(C)cc3c2s1,i
CCc1ccc(NC(=O)CN(c2ccc(Cl)cc2)S(=O)(=O)c2ccsc2C(=O)OC)cc1,11.2µM*
Cc1ccc(S(=O)(=O)N2CCN(Cc3cc(=O)n4nc(-c5ccccc5Cl)sc4n3)CC2)cc1,15.1%
O=C(CN1C(=O)NC(c2ccccc2)C2=C1COC2=O)NC1CCCC1 (stereo not given),-9.8%
CCc1cccc(-n2c(=O)c3cccnc3n2CC(=O)Nc2ccccc2C(=O)OC)c1,49.2%[5.79 µM]
Cc1ccc(C)c(NC(=O)CSc2nccn2-c2cccc(C)c2C)c1,3.55µM*
O=C(c1nc2sccn2c1Br)N1CCC(n2cc[nH]c2=O)CC1,-17.7%
CCn1cc2nc(SCc3ccccc3)n(Cc3ccc(C)cc3)c(=O)c2n1,0.7%
SMILES,Pf Dd2 growth
CCOc1ccc(C(=O)N2CCC([C@@H]3CNC[C@H]3CO)CC2)cc1OCC,-8.2%
NC(=O)[C@@H](Cc1c[nH]c2ccccc12)NC(=O)[C@@H]1C[C@@H](NS(=O)(=O)c2cccs2)CCN1C(=O)CSCC(=O)O,-3.5%
O=c1c2c(CO)c(-c3ccc(F)cc3)nn2ccn1CCc1ccccc1,i
O=C(NCCc1c[nH]c2ccccc12)[C@@H]1C[C@H]2C(=O)NCCCCCCN(C(=O)c3ccco3)[C@H]2C1,1.12µM*
CC(=O)N1CC2(CCN(CCS(C)(=O)=O)CC2)CC1C(=O)O (stereo not given),4.5%
Cc1ccncc1C(=O)N1CCC2(CC1)CC(N1CCN(c3ccccn3)CC1)CCO2 (stereo not given),i
CCCC(=O)NC1CCN(C(=O)N2CC3CC(C2)[C@H]2CCCC(=O)N2C3)CC1 (stereo not given in full),i
COc1ccc(C(=O)Nc2nc3c(s2)CCCC3)cc1Cl,-24.6%
Cn1cc(-c2cnc3[nH]cc(CC(=O)NCc4ccncc4)c3c2)cn1,3.98µM*
COCCNc1ncccc1-c1noc([C@@H]2CCCN2Cc2ccccc2OC)n1,7.94µM*
Cc1cc(-c2cnc3[nH]cc(CC(=O)NCc4cccnc4)c3c2)ccn1,i
O=C(Cn1cc(C(=O)c2ccco2)c2ccccc21)Nc1ccc(Br)cc1,-14.9%
CCCN1C(=O)Cc2ccccc2C1C(=O)NCc1ccccc1Cl (stereo not given),-12.8%
CNC(=O)c1noc([C@@H]2CC(F)(F)CN2C(=O)c2cccc(C)c2)n1,1.3%
C=C[C@H]1CN2CC[C@H]1C[C@@H]2CNC(=O)Nc1ccc(Br)cc1,-23.8%[44.1 µM]
O=c1cccc2n1CC1CC2CN(Cc2cc3n(n2)CCNC3)C1 (stereo not given),2.6%
Cc1cc(=O)[nH]c(CCNC(=O)c2ccc(C)c(N3CCNC3=O)c2)n1,-9.1%
CCS(=O)(=O)Nc1ccc(C2(C(=O)NCc3ccc4c(c3)OCO4)CCCCC2)cc1,11.2µM*
CO[C@H]1C(=O)N(C2CCN(S(=O)(=O)c3cccc(F)c3)CC2)[C@H]1c1ccncc1,7.8%
CCN(C(=O)c1cc2c(=O)oc3ccc(C)cc3c2s1)c1cc(OC)ccc1OC,1.2%
COc1ccccc1CN(Cc1ccccc1OC)C[C@@H]1C=C(C)[C@H](Cc2nc3c(C)cccc3[nH]2)C[C@H]1C(C)C,-7.7%
